Bioassay records deposited in PubChem by National Center for Advancing Translational Sciences (NCATS).
Shown are actives, neighbours in structure and some others; about 21% of the full set was active somewhere.
Shiga inhibitor: inhibitors of Shiga toxin in Vero cells | inhibition, % at 38.7 µM | 290,000 compounds, 9.2% hits | AID 2315 | Vero cells, Shiga toxin protein synthesis inhibition reporter; in the data active = inhibition mostly above about 28%, no sharp cut-off; inactive = mostly below about 43%; also: 0% is about no effect
Pf growth 96h: inhibits malaria parasite growth, 96 h; P. falciparum luciferase reporter growth, 96 h; Potency, µM (titrated, usually from 28.7 µM), for the others: at the highest dose activity change, negative = inhibition, hits mostly inhibitors; 320,000 compounds, 6.9% hits; AID 504834; also: potency is read from the fitted curve at half-maximal effect; % is scaled to controls: 0 for no effect and ±100 for the full control effect
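Delayed-death screen, second-generation endpoint: infected erythrocytes, 2% hematocrit, 0.05% parasitemia final; 96 hours at 37 C, 5% CO2; luciferase detection reagent; luminescence decrease equals reduced growth.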
Pf growth 48h: inhibits P. falciparum growth in the first generation, 48 h; Potency, µM (top dose mostly 28.7 µM), for the others: at the top dose activity change, negative = inhibition, usual class: inhibitors; 310,000 compounds, 5.9% hits; P. falciparum luciferase growth in erythrocytes, 48 h; also: potency is read from the fitted curve at half-maximal effect; % is scaled to controls: 0 for no effect and ±100 for the full control effect
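Parasite viability was followed by luminescence of a genomically integrated firefly luciferase. Cultures held 0.1% parasitemia at 2% hematocrit (final), incubated under 5% CO2 at 37 C.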
CHX counter: counter-screen hit for Shiga toxin inhibitors, cycloheximide; AID 2314; cell reporter, cycloheximide protein synthesis inhibition counterscreen; 300,000 compounds, 12% hits; max response, %; in the data active = max response mostly above about 13%, no sharp cut-off; inactive = mostly below about 14%; also: read at 38.3 µM for the half of the compounds with a filed dose; 0% is about no effect
Starred values were filed as active, the others as inactive; i = inactive; u = inconclusive; x = no result shown. Unless noted, calls follow the shape of the dose curve; as a rule, active = well fitted inhibition curve with a large enough effect; inconclusive = small, poorly fitted or top-dose-only effect, or another doubt; inactive = no such curve, though single readings can be large or run the other way.

SMILES	Shiga inhibitor	Pf growth 96h	Pf growth 48h	CHX counter
O=C(C1CC1)N1CCc2cc(S(=O)(=O)N3CCOCC3)ccc21	-13.6	20.5%	10.3%	-3.0
COC(=O)c1cn[nH]c1NC(=S)Nc1ccc(C)cc1Cl	74.5*	i	121.4%	27.2*
Cc1ccc(S(=O)(=O)N/N=C\c2ccc3c(c2)OCO3)c(C)c1	-1.7	-17.4%	26.8%	6.6
O=C1CCC/C1=C\Nc1ccc(Cl)c([N+](=O)[O-])c1	17.5	22.1%	13.8%	8.7
C=C(C)CSc1nc2ccccc2[nH]1	59.5*	6.9%	39.5%	28.6*
Cc1ccccc1OC(C)C(=O)Nc1ccc2c(c1)OCCO2 (stereo unspecified)	21.3	43.2%	-17.2%	34.2*
CCc1ccc2c(c1)C(c1ccc([N+](=O)[O-])cc1)=NNC(c1ccc(Br)cc1)=N2	19.0	-23.7%	9.28µM*	1.3
O=C(NCCc1ccccc1)c1cc(S(=O)(=O)N2CCOCC2)ccc1F	45.2	x	14.0%	18.9*
COc1ccc([C@H]2CC(=O)c3c(O)cc(O)cc3O2)cc1O	56.8	45.5%	1.7%	23.2*
COc1ccc(/C=C/C(=O)N2CCCc3ccccc32)cc1	74.1*	66.7%	12.7%	51.7*
COc1ccc(/C=N/n2cnn(Cc3ccccc3Cl)c2=S)cc1	44.1	-2.8%	412.5%	35.6*
Cc1nc(C(N)=O)nc2ccccc12	15.2	50.4%	63.8%	1.4
Cc1noc(C)c1C(=O)OCC(=O)Nc1ccccc1SCC#N	x	-12.7%	4.9%	x
COc1ccc(NC(=O)CSc2nnc3c4c(nc(-c5ccccc5)n23)CC(C)(C)OC4)cc1	-3.3	u	-103.7%	-2.4
C[C@H](CCCC(C)(C)O)[C@H]1CC[C@H]2[C@@H]3CC=C4C[C@@H](O)CC[C@]4(C)[C@H]3CC[C@]12C	x	-5.9%	1.6%	x
CN1CCN(S(=O)(=O)c2cccc(C(=O)N(C)CC(=O)Nc3ccc(F)c(F)c3F)c2)CC1	x	0.4%	u	x
COc1ccc2c(c1OC)C(=O)N(c1ccc(C)cc1)C2	86.5*	141.1%	146.6%	54.1*
CCOc1ccccc1N(C(=O)c1snc(C(N)=O)c1N)C(C(=O)NCc1ccccc1)c1ccc(O)cc1 (stereo unspecified)	18.1	u	11.7µM*	-6.4
CC(=O)Nc1sc(N/N=C\c2ccc(O)cc2)nc1-c1cccs1	68.4*	8.3%	18.4%	27.2*
O=C(Nc1cc([N+](=O)[O-])ccc1N1CCOCC1)c1cccs1	-6.0	38.0%	9.2%	19.6
Cc1ccc(NC(=O)N2CCCCCC2)cc1	83.7*	u	83.8%	35.8*
NNc1nc2c(Cl)ccc(Cl)c2s1	-2.8	u	3.1%	-1.1
CCOc1ccc(NC(=O)COc2ccc(C(=O)NCc3cccc(OC)c3)cc2OC)cc1	x	19.5%	u	x
COc1ccc([C@@H]2[C@@H]3C(=O)N(C(C)(C)C)C(=O)[C@@H]3[C@]3(Cc4ccc(Cl)cc4)C(=O)N(c4ccc(C)cc4)C(=O)N23)cc1	x	6.57µM*	13.1µM*	x
CCC(C(=O)NC1CCCC1)N(C(=O)Cn1nnc(-c2ccc(C)o2)n1)c1ccccc1OC (stereo unspecified)	-2.3	13.1%	u	-4.9
SMILES	Shiga inhibitor	Pf growth 96h	Pf growth 48h	CHX counter
O=C(CN1CCN(C(=O)c2cccc(S(=O)(=O)N3CCCC3)c2)CC1)Nc1ccccc1Cl	x	u	10.4µM*	x
Oc1ccccc1C1=Nc2nc3ccccc3n2C(c2ccccc2)C1 (stereo unspecified)	84.4*	i	u	49.2*
CC(=O)n1nc(-c2ccccc2)nc1NCc1ccc(F)cc1	45.5	x	1.8%	19.5*
O=C(COc1ccccc1Cl)Nc1ccc(N2CCCC2)cc1	53.5*	1.9%	2.8%	25.5*
Cc1cc(C)n(-c2cc(N3CCN(C(=O)c4ccc(C(C)(C)C)cc4)CC3)ccc2[N+](=O)[O-])n1	-11.2	9.28µM*	4.65µM*	7.4
COc1ccccc1N1Cc2ccc(OC)c(OC)c2C1=O	19.6	43.1%	4.8%	6.9
CC(C)(C)c1nc(-c2ccccc2)nc2c1OCCC2	x	97.5%	3.4%	x
Oc1ccc(-c2cnc(-c3ccc(O)cc3)nc2)cc1	10.5	254.0%	-7.6%	19.1
Oc1ccc(NCc2cccc(OCc3ccc(F)cc3)c2)cc1	45.4*	13.8%	u	24.2*
Cc1ccc2nc(-c3ccc(NC(=O)CN(c4ccccc4C)S(C)(=O)=O)cc3)sc2c1	94.7*	-69.4%	-73.4%	60.5*
O=C(NCCNCc1cccs1)c1ccccc1F	-6.4	2.9%	35.1%	8.3
Cc1cc(Cl)c(C(=O)Nc2cccc(C(F)(F)F)c2)c(C)n1	11.1	u	-5.6%	4.8
